Holding throughout (assay): DAPPL (digital affinity profiling via proximity ligation, sequencing); 10 mM Tris-HCl pH 7.5, 50 mM NaCl, 1 mM DTT, 4% glycerol, room temperature, 30 min; GST-TFs on glutathione beads, 16-mer random dsDNA library, 0.1% formaldehyde crosslink after washing; high values mean tight binding
Assay [1] addresses T1, FEV (Homo sapiens, UniProt Q99581 1-238).
T1 sequence: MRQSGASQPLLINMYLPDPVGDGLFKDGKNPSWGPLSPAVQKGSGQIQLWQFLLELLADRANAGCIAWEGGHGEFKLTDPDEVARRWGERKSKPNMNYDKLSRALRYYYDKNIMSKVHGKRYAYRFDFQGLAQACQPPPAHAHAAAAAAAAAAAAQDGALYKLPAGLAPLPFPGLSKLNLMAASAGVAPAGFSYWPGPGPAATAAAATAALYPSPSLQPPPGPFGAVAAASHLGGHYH
Conditions: protein: recombinant; tags: N-terminal GST; dsDNA, one strand shown. An outline of the steps: (§1)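 Pools were built from human transcription factors expressed in yeast as GST fusions, captured on glutathione beads and DNA-barcoded, along with a tag-only sample. Incubation with 200 nmole of a 16-mer random double-stranded DNA library lasted 30 min at room temperature in Tris/NaCl/DTT/glycerol buffer, and was followed by washing, 0.1% formaldehyde crosslinking, proximity ligation, PCR amplification and Illumina NextSeq500 sequencing. Binding signal is the quotient of each hexamer's read frequency for a factor and its frequency for the tag-only sample.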

Assay [2] addresses ETV5 (Homo sapiens, UniProt P41161 1-510). As to conditions: protein: recombinant; tags: N-terminal GST; dsDNA, one strand shown. In short, it runs like this:
as §1

Assay [3] addresses HSF1 (Homo sapiens, UniProt Q00613 1-529). Conditions: protein: recombinant; tags: N-terminal GST; chain copies: 3; dsDNA, one strand shown. An outline of the steps:
as §1

Assay [4] addresses T2, SPIC (Homo sapiens, UniProt Q8N5J4 1-248).
T2 sequence: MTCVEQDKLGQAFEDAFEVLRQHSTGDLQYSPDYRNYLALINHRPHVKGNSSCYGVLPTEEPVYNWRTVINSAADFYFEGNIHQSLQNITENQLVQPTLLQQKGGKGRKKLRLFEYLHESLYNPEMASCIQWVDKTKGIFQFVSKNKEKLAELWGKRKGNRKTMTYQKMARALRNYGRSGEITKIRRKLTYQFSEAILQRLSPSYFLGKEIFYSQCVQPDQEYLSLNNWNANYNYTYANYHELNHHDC
As to conditions: protein: recombinant; tags: N-terminal GST; dsDNA, one strand shown. An outline of the steps: as §1

The target in assay [5] is ELF4 (Homo sapiens, UniProt Q99607 1-663). Conditions: protein: recombinant; tags: N-terminal GST; dsDNA, one strand shown. An outline of the steps: as §1
Assay [6] concerns the target T3, ELK4 (Homo sapiens, UniProt P28324-2 1-405).
T3 sequence: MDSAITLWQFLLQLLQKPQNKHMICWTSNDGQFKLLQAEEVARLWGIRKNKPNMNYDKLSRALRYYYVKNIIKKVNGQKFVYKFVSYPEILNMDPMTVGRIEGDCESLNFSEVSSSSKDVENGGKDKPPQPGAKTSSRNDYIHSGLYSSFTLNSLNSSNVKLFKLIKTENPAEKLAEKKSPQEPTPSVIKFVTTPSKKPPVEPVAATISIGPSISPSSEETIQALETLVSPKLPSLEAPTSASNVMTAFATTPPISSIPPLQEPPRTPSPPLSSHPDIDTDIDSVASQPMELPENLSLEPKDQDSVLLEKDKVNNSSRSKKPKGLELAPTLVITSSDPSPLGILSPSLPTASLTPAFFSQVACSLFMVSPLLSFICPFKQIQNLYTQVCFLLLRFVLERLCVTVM
As to conditions: protein: recombinant; tags: N-terminal GST; dsDNA, one strand shown. An outline of the steps: as §1

Assay [7] addresses T4, ETV2 (Homo sapiens, UniProt O00321 1-342).
T4 sequence: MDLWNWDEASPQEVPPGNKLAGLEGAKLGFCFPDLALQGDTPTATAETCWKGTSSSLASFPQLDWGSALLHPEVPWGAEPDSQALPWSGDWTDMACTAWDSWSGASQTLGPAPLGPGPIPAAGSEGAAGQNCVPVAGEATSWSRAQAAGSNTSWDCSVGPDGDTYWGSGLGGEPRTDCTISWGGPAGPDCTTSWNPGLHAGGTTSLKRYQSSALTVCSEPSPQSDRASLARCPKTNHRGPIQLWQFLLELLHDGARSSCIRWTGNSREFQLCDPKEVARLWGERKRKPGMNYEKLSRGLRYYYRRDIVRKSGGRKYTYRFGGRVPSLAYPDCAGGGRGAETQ
Conditions: protein: recombinant; tags: N-terminal GST; dsDNA, one strand shown. An outline of the steps:
as §1

The target in assay [8] is T5, ELF3 (Homo sapiens, UniProt P78545 1-371).
T5 sequence: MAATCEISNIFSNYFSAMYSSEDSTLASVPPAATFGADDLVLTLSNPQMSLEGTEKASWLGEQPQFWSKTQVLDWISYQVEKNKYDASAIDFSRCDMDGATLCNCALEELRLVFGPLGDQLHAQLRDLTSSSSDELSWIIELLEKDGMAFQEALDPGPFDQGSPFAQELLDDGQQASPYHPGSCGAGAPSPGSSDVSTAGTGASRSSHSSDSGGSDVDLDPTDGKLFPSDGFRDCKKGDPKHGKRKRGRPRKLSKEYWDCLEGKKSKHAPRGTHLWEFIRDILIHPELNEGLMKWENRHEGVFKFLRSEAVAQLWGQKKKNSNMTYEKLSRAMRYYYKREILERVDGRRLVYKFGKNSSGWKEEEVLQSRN
As to conditions: protein: recombinant; tags: N-terminal GST; dsDNA, one strand shown. In short, it runs like this:
as §1

The target of assay [9] is CRX (Homo sapiens, UniProt O43186 1-299). As to conditions: protein: recombinant; tags: N-terminal GST; dsDNA, one strand shown. An outline of the steps: as §1
Assay [10] deals with ETV1 (Homo sapiens, UniProt P50549 1-477). Conditions: protein: recombinant; tags: N-terminal GST; dsDNA, one strand shown. An outline of the steps: as §1
The target in assay [11] is T6, ERF (Homo sapiens, UniProt P50548 1-548).
T6 sequence: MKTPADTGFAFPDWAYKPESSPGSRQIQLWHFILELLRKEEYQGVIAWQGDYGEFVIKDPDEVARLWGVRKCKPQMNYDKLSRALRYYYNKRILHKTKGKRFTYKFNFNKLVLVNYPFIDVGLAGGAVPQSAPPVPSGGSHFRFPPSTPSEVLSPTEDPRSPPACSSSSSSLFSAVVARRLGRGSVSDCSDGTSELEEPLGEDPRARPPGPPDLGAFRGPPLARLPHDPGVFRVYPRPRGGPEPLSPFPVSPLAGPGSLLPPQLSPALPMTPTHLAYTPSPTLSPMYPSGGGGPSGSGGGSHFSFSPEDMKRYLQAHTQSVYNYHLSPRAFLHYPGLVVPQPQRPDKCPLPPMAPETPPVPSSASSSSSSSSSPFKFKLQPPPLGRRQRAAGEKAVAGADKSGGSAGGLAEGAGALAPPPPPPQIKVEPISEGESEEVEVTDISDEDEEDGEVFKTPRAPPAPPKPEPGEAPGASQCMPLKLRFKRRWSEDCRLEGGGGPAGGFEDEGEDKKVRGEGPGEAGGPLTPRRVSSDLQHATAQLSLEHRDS
Conditions: protein: recombinant; tags: N-terminal GST; dsDNA, one strand shown. In short, it runs like this: as §1

Assay [12] concerns the target T7, ETV3L (Homo sapiens, UniProt Q6ZN32 1-361).
T7 sequence: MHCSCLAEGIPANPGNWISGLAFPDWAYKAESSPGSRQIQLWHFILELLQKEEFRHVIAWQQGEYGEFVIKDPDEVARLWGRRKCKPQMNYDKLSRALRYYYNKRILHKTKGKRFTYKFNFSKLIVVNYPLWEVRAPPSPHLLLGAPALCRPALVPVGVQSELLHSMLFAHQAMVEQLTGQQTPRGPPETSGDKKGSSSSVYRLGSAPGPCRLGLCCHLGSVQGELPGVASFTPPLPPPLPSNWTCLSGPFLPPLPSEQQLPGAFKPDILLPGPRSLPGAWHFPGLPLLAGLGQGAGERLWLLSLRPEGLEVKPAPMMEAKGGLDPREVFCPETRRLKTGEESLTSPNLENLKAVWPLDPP
Conditions: protein: recombinant; tags: N-terminal GST; dsDNA, one strand shown. In short, it runs like this:
as §1

The target in assay [13] is T8, ETS2 (Homo sapiens, UniProt P15036 1-469).
T8 sequence: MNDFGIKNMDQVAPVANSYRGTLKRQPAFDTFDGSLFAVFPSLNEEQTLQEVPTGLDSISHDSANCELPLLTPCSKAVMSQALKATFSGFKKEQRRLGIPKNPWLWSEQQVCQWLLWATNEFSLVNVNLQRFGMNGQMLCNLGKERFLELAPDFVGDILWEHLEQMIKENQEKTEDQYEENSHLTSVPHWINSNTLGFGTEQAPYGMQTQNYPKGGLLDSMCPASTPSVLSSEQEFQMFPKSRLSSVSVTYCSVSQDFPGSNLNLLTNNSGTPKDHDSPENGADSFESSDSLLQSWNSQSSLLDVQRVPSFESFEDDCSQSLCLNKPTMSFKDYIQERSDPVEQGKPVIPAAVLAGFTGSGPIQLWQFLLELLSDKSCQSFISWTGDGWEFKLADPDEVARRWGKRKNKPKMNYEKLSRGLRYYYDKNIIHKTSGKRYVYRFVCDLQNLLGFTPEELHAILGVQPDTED
As to conditions: protein: recombinant; tags: N-terminal GST; dsDNA, one strand shown. An outline of the steps:
as §1

In assay [14] the target is T9, SPDEF (Homo sapiens, UniProt O95238 1-335).
T9 sequence: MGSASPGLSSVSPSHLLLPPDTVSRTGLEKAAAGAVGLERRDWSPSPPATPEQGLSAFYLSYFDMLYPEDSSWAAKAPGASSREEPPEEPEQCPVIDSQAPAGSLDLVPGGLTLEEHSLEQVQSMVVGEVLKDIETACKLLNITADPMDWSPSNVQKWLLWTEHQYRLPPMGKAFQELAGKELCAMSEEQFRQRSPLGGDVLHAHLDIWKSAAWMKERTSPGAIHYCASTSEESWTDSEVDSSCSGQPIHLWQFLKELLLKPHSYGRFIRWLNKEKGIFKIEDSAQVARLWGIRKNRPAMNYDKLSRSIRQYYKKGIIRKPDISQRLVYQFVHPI
Conditions: protein: recombinant; tags: N-terminal GST; dsDNA, one strand shown. In short, it runs like this:
as §1

The target in assay [15] is T10, ETV7 (Homo sapiens, UniProt Q9Y603 1-341).
T10 sequence: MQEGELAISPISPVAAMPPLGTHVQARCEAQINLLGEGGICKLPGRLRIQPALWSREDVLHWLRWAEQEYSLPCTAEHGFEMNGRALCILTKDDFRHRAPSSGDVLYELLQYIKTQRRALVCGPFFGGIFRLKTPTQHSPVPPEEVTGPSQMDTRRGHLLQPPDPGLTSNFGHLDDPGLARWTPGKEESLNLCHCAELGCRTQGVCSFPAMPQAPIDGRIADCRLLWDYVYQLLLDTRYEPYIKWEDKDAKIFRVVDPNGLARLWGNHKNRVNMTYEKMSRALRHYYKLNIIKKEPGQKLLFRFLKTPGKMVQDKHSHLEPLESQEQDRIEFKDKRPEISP
As to conditions: protein: recombinant; tags: N-terminal GST; dsDNA, one strand shown. In short, it runs like this: as §1

The target of assay [16] is T11, ELF5 (Homo sapiens, UniProt Q9UKW6-2 1-255).
T11 sequence: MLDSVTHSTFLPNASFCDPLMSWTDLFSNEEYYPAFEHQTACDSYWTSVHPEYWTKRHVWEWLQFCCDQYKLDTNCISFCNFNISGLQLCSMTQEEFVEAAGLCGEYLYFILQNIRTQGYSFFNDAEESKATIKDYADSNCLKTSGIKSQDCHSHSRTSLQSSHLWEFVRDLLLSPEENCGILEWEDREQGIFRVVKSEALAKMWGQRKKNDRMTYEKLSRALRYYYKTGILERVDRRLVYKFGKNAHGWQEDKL
As to conditions: protein: recombinant; tags: N-terminal GST; dsDNA, one strand shown. In short, it runs like this: as §1

Assay [17] has as its target T12, ETV3 (Homo sapiens, UniProt P41162-2 1-143).
T12 sequence: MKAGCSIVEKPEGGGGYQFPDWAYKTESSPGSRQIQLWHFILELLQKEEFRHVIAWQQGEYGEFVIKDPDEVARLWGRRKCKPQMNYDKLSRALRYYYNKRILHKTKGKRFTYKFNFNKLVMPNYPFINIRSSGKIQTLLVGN
As to conditions: protein: recombinant; tags: N-terminal GST; dsDNA, one strand shown. In short, it runs like this: as §1

The target in assay [18] is ETV6 (Homo sapiens, UniProt P41212 1-452). Conditions: protein: recombinant; tags: N-terminal GST; dsDNA, one strand shown. An outline of the steps:
as §1

HSF1, sequence (Q00613 whole entry): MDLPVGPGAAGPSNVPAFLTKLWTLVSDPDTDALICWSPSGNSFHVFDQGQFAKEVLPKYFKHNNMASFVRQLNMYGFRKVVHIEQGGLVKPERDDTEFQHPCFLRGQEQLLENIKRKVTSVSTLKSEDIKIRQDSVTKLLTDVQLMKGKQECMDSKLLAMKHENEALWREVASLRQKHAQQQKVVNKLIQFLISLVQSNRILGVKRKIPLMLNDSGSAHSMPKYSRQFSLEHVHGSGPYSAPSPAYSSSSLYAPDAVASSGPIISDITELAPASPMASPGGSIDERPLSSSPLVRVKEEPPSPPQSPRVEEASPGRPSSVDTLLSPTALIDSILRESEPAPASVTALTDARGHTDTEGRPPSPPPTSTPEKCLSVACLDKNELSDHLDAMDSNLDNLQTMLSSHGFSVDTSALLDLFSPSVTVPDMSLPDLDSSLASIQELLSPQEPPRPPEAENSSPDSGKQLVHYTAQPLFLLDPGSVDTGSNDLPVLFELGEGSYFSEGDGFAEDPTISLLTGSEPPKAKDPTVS
ELF4, sequence (Q99607 whole entry): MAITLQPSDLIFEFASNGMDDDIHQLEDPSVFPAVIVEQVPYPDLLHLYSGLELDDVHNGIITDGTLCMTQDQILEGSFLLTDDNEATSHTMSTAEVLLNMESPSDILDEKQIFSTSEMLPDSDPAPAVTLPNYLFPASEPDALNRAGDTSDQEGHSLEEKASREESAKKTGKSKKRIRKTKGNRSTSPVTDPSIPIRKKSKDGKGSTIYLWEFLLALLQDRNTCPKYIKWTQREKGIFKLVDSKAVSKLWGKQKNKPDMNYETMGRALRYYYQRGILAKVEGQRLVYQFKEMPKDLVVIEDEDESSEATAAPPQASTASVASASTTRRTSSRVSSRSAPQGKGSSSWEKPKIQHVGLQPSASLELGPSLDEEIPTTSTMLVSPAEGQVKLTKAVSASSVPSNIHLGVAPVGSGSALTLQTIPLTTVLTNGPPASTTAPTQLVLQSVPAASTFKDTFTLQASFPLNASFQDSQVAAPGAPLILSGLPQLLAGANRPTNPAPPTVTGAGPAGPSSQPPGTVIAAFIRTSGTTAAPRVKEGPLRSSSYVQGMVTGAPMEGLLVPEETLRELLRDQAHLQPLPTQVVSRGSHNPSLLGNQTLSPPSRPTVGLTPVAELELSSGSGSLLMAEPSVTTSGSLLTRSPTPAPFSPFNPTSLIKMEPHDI
ETV5, sequence (P41161 whole entry): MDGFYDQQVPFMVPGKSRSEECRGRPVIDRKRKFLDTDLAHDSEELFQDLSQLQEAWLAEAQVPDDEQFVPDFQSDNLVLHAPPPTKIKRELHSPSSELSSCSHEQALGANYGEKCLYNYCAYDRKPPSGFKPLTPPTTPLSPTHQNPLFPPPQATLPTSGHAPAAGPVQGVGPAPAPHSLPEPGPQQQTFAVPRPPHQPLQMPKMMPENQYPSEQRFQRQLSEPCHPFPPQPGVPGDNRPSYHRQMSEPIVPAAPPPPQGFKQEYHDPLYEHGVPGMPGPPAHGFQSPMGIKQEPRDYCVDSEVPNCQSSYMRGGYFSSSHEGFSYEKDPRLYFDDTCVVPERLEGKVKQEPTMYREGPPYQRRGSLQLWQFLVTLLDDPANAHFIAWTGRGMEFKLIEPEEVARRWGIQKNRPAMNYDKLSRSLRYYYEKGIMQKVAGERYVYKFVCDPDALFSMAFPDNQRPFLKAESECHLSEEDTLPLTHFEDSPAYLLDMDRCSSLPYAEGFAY
CRX, sequence (O43186 whole entry): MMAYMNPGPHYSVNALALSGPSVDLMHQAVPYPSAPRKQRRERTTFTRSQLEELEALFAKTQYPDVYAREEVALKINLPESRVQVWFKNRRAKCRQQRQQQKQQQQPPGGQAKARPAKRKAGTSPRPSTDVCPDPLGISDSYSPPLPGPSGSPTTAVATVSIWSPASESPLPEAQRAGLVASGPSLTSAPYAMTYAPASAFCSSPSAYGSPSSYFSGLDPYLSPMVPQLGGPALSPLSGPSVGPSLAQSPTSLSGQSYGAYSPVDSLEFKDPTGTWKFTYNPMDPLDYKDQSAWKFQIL
ETV6, sequence (P41212 whole entry): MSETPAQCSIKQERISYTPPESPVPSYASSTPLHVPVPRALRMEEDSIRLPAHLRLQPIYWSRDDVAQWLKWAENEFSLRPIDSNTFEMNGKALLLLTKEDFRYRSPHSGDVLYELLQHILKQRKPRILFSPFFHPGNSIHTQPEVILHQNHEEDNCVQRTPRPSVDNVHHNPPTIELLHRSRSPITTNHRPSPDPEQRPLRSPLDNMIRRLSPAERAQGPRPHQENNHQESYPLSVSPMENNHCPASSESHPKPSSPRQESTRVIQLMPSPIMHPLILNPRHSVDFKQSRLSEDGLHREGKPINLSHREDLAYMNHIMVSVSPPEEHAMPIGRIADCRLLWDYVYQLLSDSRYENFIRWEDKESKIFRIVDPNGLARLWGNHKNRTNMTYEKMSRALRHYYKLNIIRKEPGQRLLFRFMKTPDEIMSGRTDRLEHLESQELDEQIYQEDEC
ETV1, sequence (P50549 whole entry): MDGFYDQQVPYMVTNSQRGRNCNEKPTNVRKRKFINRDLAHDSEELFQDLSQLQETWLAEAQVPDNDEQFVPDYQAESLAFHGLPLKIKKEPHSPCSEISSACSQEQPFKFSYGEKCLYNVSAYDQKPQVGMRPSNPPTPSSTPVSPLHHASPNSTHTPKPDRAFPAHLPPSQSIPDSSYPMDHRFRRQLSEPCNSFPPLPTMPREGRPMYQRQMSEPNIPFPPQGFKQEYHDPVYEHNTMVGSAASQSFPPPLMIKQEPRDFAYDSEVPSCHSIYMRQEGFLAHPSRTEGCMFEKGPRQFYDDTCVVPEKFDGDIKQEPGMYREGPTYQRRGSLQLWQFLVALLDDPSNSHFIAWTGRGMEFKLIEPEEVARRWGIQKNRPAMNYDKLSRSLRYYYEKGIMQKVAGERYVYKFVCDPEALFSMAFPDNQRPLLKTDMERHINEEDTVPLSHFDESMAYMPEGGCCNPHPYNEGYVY

As to TATTTA, the binding signal in [1] was 1.4 fold enrichment (6-mer frequency, TF over GST control); in [2], 1.47 fold enrichment (6-mer frequency, TF over GST control); in assay [3] it was 1.75 fold enrichment (6-mer frequency, TF over GST control); in assay [4], 1.69 fold enrichment (6-mer frequency, TF over GST control); in assay [5], 1.45 fold enrichment (6-mer frequency, TF over GST control); in assay [6], 1.66 fold enrichment (6-mer frequency, TF over GST control). The binding signal is 1.43 fold enrichment (6-mer frequency, TF over GST control) in assay [7]; 1.57 fold enrichment (6-mer frequency, TF over GST control) in [8]; 2.47 fold enrichment (6-mer frequency, TF over GST control) in assay [9]; 1.51 fold enrichment (6-mer frequency, TF over GST control) in assay [10]; 1.65 fold enrichment (6-mer frequency, TF over GST control) in [11]; 1.44 fold enrichment (6-mer frequency, TF over GST control) in assay [12]. In addition, the binding signal in [13] was 1.55 fold enrichment (6-mer frequency, TF over GST control); in assay [14] it was 1.47 fold enrichment (6-mer frequency, TF over GST control); in [15], 1.45 fold enrichment (6-mer frequency, TF over GST control); in assay [16] it was 1.37 fold enrichment (6-mer frequency, TF over GST control); in assay [17], 1.41 fold enrichment (6-mer frequency, TF over GST control); in [18], 1.43 fold enrichment (6-mer frequency, TF over GST control).

(Values after publication PMC7862700, “An all-to-all approach to the identification of sequence-specific readers for epigenetic DNA modifications on cytosine”.)
